Screening data as filed in PubChem BioAssay.
Only some compounds are listed: those with a hit (about 9.6% of all), similar ones and a draw of the others.
Ins promoter up – MIN6 insulin promoter up-regulation | AID 1625 | 0.3% of 190,000 active | MIN6 insulin promoter-GFP reporter, high-content imaging; stronger effect = higher value | z-score at 5 µM;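 active = z-score above 3 at 5 µM with at least 500 cells counted in the well; inconclusive = wells under 500 cells, flagged as cytotoxic or low count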
bCat KO growth – beta-catenin-lacking colon tumor cell growth suppression; HCT116 beta-catenin knockout viability, CellTiter-Glo, 60 h; stronger effect = lower value; viability, % at 10 µM; 1.5% of 140,000 active; AID 818;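 active = viability at or under a set limit, the compound median less 4 SD, cut at about 6% in these data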;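 note: 0% = Hyamine 1622 control at 20 µM and 100% = untreated cell control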
PTEN del growth – growth suppressors of cells with PTEN tumor suppressor deletion | HCT116 PTEN-null viability, CellTiter-Glo, 60 h; stronger effect = lower value | viability, % at 10 µM | 1.2% of 140,000 active | AID 827;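 active = viability at or below a set limit, 4 SD under the median of all tested compounds, cut at about 3.7% in these data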;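 note: PTEN knockout HCT116 line with beta catenin targeted HCT116 as companion control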
Autophagy HCS – autophagy modulation, high-content screen | MEF GFP-LC3 puncta imaging; test concentration mostly 10 µM | calls only at 10 µM (by protocol) | 0.98% of 190,000 active;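 active = percentage of spot-positive cells more than 3 SD above its plate mean, without a fluorescence outlier flag or 80% toxicity; inconclusive = no clear call, values can overlap the other calls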;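 note: spot-positive cell cutoff set from DMSO-treated cells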
L major viab – reduces viability of Leishmania major promastigotes. 9% of 200,000 active. resazurin fluorescence viability. inhibition, % at 10 µM. AID 1063; in the data active = inhibition above about 50%;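 note: promastigotes grown with compound for 44 hours at 28 °C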
INS promoter inh – TRM-6 insulin promoter activity inhibition; TRM-6 cells (human fetal islet line), insulin promoter-eGFP reporter, imaging; reporter expression induced with tamoxifen; inhibition, % at 2 µM; 0.9% of 130,000 active;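 active = inhibition above the mean plus 3 SD, with well images judged a real hit on visual review, cut at about 60% in these data, passing the limit was not always enough; inconclusive = inhibition over the cutoff but images rejected on review; inactive = inhibition not above the cutoff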
* = called active by the depositor.

For COc1cc(CN2CCN(c3ccccc3C)CC2)cc([N+](=O)[O-])c1O the results were Ins promoter up 0.07, bCat KO growth 95.2, PTEN del growth 91.8, Autophagy HCS inactive, L major viab 7.1 and INS promoter inh 51.7.
`CCn1c(=O)c([N+](=O)[O-])c(NCCc2ccccc2)c2ccccc21` gave Ins promoter up -0.1, bCat KO growth 80.7, PTEN del growth 74.9, Autophagy HCS inactive, L major viab 100.2* and INS promoter inh 4.3.
For O=C(CCc1ccccc1)N/N=C/c1cc(Br)ccc1O the results were Ins promoter up -1.05, bCat KO growth 12.8, PTEN del growth 9.7, Autophagy HCS inactive and L major viab 98.2*.
Screening CCCc1noc2c1/C(=N\O)CC(c1ccccc1)C2 (centres undefined) returned bCat KO growth 85.2, PTEN del growth 84.1, Autophagy HCS inactive, L major viab -2.8 and INS promoter inh 44.4.
Screening C/C(=N\Nc1nc(N2CCCCCC2)nc(N2CCCCCC2)n1)c1ccccc1 returned Ins promoter up -0.29, Autophagy HCS inactive, L major viab 51.0* and INS promoter inh 50.0.
For Cc1nn(-c2ccccc2)c(Cl)c1C(=O)N1CCN(c2ncnc3c2cnn3-c2ccccc2)CC1 the results were Ins promoter up -1.06, bCat KO growth 6.0*, PTEN del growth 7.1, Autophagy HCS inactive and L major viab 22.8.
Screening O=C(NCc1ccco1)/C(=C/c1cccc(C(F)(F)F)c1)c1nc2ccccc2[nH]1 returned Ins promoter up 0.82, bCat KO growth 8.0, PTEN del growth 11.1, Autophagy HCS inactive, L major viab 79.9* and INS promoter inh 10.3.
`COc1ccc(NC(=S)N/N=C/c2ccc(F)cc2)cc1OC` gave Ins promoter up 0.57, Autophagy HCS inactive, L major viab -3.1 and INS promoter inh -27.3.
`COc1ccc(C(=O)C2CCCN(Cc3c[nH]c4ccccc34)C2)c(OC)c1` (centres undefined) gave Ins promoter up -0.58, Autophagy HCS inactive and L major viab 62.4*.
For N=c1ccn(CC(=O)c2ccc(-c3ccccc3)cc2)cc1 the results were Ins promoter up -0.57, Autophagy HCS inactive and L major viab 99.0*.
`CCC/C(=N/Nc1ccc(Cl)cc1)c1cnnc(-c2ccccc2)n1` gave Autophagy HCS active, L major viab 2.8 and INS promoter inh 4.8.
CC(C)(C)CC(C)(C)c1ccc(O)c(CN2CCN(CCC#N)CC2)c1 was read as Ins promoter up -0.87, bCat KO growth 62.0, PTEN del growth 66.8, Autophagy HCS inactive, L major viab 97.3* and INS promoter inh -7.4.
N#Cc1cc(C(=O)c2cc(Cl)ccc2O)cn(-c2ccccc2)c1=O was read as Ins promoter up -0.01, bCat KO growth 82.7, PTEN del growth 82.4, Autophagy HCS inactive, L major viab 2.7 and INS promoter inh -119.0.
Screening NC(=O)c1cccnc1Nc1cccc(F)c1 returned Ins promoter up -0.64, bCat KO growth 90.7, PTEN del growth 97.7, Autophagy HCS inactive, L major viab -3.2 and INS promoter inh 86.7*.
For O=C(CSc1nccn1-c1ccccc1)NCc1ccc(F)cc1 the results were Ins promoter up -0.27, Autophagy HCS inactive and L major viab -2.8.
For CC1=NOC(=O)/C1=C/c1ccc(O)cc1 the results were Autophagy HCS inactive, L major viab 12.2 and INS promoter inh -8.3.
Cc1ccc(C(=O)N2CCN(c3ccc(Cl)cc3)CC2)cc1 was read as Ins promoter up -0.39, bCat KO growth 92.3, PTEN del growth 92.9, Autophagy HCS inactive, L major viab -3.7 and INS promoter inh 53.3.
CCN=C1S/C(=C\c2ccc(O)c(OCC)c2)C(=O)N1CC was read as Ins promoter up -2.87, bCat KO growth 74.6, PTEN del growth 70.5, Autophagy HCS inactive, L major viab 4.5 and INS promoter inh 25.0.
Screening CC(C)CCNC(=S)Nc1ccc([N+](=O)[O-])cc1 returned Ins promoter up -5.03, bCat KO growth 13.0, PTEN del growth 4.8, Autophagy HCS inactive, L major viab 68.5* and INS promoter inh -43.3.
Screening COc1ccc(-c2cc(C(F)(F)F)nc(SCC(=O)NCc3cccs3)n2)cc1 returned Ins promoter up 0.07, bCat KO growth 87.4, PTEN del growth 86.7, Autophagy HCS inactive, L major viab -11.0 and INS promoter inh -2.3.
For COc1cccc(C2NC(=O)c3ccccc3O2)c1OC (centres undefined) the results were bCat KO growth 96.3, PTEN del growth 115.1, Autophagy HCS inactive, L major viab -4.9 and INS promoter inh 6.1.
`CC(=O)Nc1nc(-c2ccc(Cl)cc2)ns1` gave Ins promoter up -0.01, bCat KO growth 73.1, PTEN del growth 79.6, Autophagy HCS active, L major viab 0.0 and INS promoter inh -85.7.
Screening Cc1nc(Nc2ccc3c(c2)OCO3)c2oc3ccccc3c2n1 returned Ins promoter up -0.48, bCat KO growth 80.8, PTEN del growth 69.1, Autophagy HCS inactive, L major viab 26.6 and INS promoter inh 81.8*.
`Cc1nc(N2CCOCC2)c2c(C)c(C(=O)Nc3ccccc3Cl)sc2n1` gave Ins promoter up -0.06, Autophagy HCS inactive, L major viab 47.3 and INS promoter inh 35.7.
Cn1c(=O)c2cc(S(=O)(=O)Nc3ccc4c(c3)OCO4)ccc2n(C)c1=O was read as Ins promoter up -1.26, bCat KO growth 55.5, PTEN del growth 67.8, Autophagy HCS inactive, L major viab 29.7 and INS promoter inh 8.1.
O=C(c1ccco1)N1CCN(S(=O)(=O)c2cccs2)CC1 was read as Ins promoter up 0.4, bCat KO growth 92.6, PTEN del growth 91.8, Autophagy HCS inactive, L major viab -1.0 and INS promoter inh inconclusive.
CCOC(=O)C1C(=O)NC(N2CCc3ccccc32)=NC1c1ccccc1 (centres undefined) was read as Ins promoter up -0.26, bCat KO growth 77.5, PTEN del growth 90.8, Autophagy HCS inactive, L major viab -4.9 and INS promoter inh 33.3.
For Cc1nn(-c2cc(N3CCNCC3)ccc2[N+](=O)[O-])c(=O)c2ccccc12 the results were Ins promoter up 0.05, bCat KO growth 84.6, PTEN del growth 102.5, Autophagy HCS inactive, L major viab 67.3* and INS promoter inh 25.6.
`O=C(NC12CC3CC(CC(C3)C1)C2)N(Cc1ccccc1)Cc1ccncc1` gave Ins promoter up -0.45, Autophagy HCS inactive and L major viab 54.7*.
